In PubChem BioAssay (NCATS):
Results filed as inconclusive are left out. Active and inactive are the calls of the source. Calls come from the whole dose curve; as a rule, active = well fitted curve in the direction sought with a large enough effect; inconclusive = small, poorly fitted or top-dose-only effect, or another doubt; inactive = no such curve, though single readings can be large; an effect the other way counts as inactive or inconclusive.

Tests used:
[1] = qHTS of pediatric cancer cell lines to identify multiple opportunities for drug repurposing: Primary screen for TC32 cells (AID 1347089); note: nearly all actives have a fitted effect of over 60% in size
Procedure, shortened: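 A viability screen of TC32 cells was run over 48 h, with primary MIPE doses spanning 0.78 nM–46 µM and NPC doses 0.59 nM–46 µM. ATP luminescence (CellTiter-Glo) served as the read-out.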

[2] = qHTS of pediatric cancer cell lines to identify multiple opportunities for drug repurposing: Primary screen for DAOY cells (AID 1347090); note: nearly all actives have a fitted effect of over 55% in size
Procedure, shortened: (§1)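 Eight- or eleven-point concentration series, 48 h treatment at 37 degrees C in growth media; readout CellTiter-Glo luminescence. Potency and efficacy were taken from the concentration-response curves.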

[3] = qHTS of pediatric cancer cell lines to identify multiple opportunities for drug repurposing: Primary screen for SJ-GBM2 cells (AID 1347091)
Procedure, shortened: as §1

[4] = qHTS of pediatric cancer cell lines to identify multiple opportunities for drug repurposing: Primary screen for A673 cells (AID 1347092); note: nearly all actives have a fitted effect of over 45% in size
Procedure, shortened: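 Titration-based qHTS on A673 cells: MIPE compounds spanned 11 points (0.78 nM to 46 µM final), NPC compounds 8 points (0.59 nM to 46 µM final). Viability after 48 h was measured by ATP luminescence.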

[5] = qHTS of pediatric cancer cell lines to identify multiple opportunities for drug repurposing: Primary screen for SK-N-MC cells (AID 1347093)
Procedure, shortened: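 Metabolically active cells were quantified by ATP-dependent luminescence (CellTiter-Glo, 15 min at room temperature) following 48 h treatment. Cells had been plated at 500-1,000 per well and settled for 5 h beforehand.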

[6] = qHTS of pediatric cancer cell lines to identify multiple opportunities for drug repurposing: Primary screen for BT-37 cells (AID 1347094)
Procedure, shortened: (§2)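 Phenotypic viability qHTS, 48 h compound exposure, CellTiter-Glo luminescence read-out; multi-concentration dosing so that potency and efficacy derive directly from the primary screen's curves.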

[7] = qHTS of pediatric cancer cell lines to identify multiple opportunities for drug repurposing: Primary screen for U-2 OS cells (AID 1347096); note: nearly all actives have a fitted effect of over 50% in size
Procedure, shortened: (§3)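 Cells (500-1,000/well) in growth media were settled 5 h at 37 degrees C, then given compounds for 48 h. Viability was read as CellTiter-Glo luminescence. Primary runs used MIPE at 11 points (0.78 nM-46 µM) and NPC at 8 points (0.59 nM-46 µM); follow-ups used 11 points.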

[8] = qHTS of pediatric cancer cell lines to identify multiple opportunities for drug repurposing: Primary screen for Saos-2 cells (AID 1347097); note: nearly all actives have a fitted effect of over 40% in size
Procedure, shortened: as §2

[9] = qHTS of pediatric cancer cell lines to identify multiple opportunities for drug repurposing: Primary screen for SK-N-SH cells (AID 1347098); note: nearly all actives have a fitted effect of over 65% in size
Procedure, shortened: (§4)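 Cells (500-1,000/well) rested 5 h, then received compounds for 48 h; metabolically active cells were measured by CellTiter-Glo luminescence. Final concentrations spanned up to 46 µM (MIPE, 11-point) or 0.59 nM-46 µM (NPC, 8-point) in primary screens, 11-point in follow-ups.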

[10] = qHTS of pediatric cancer cell lines to identify multiple opportunities for drug repurposing: Primary screen for NB1643 cells (AID 1347099); note: nearly all actives have a fitted effect of over 50% in size
Procedure, shortened: as §2

[11] = qHTS of pediatric cancer cell lines to identify multiple opportunities for drug repurposing: Primary screen for LAN-5 cells (AID 1347100)
Procedure, shortened: as §3

[12] = qHTS of pediatric cancer cell lines to identify multiple opportunities for drug repurposing: Primary screen for BT-12 cells (AID 1347101); note: nearly all actives have a fitted effect of over 25% in size
Procedure, shortened: as §4

[13] = qHTS of pediatric cancer cell lines to identify multiple opportunities for drug repurposing: Primary screen for Rh18 cells (AID 1347102); note: nearly all actives have a fitted effect of over 65% in size
Procedure, shortened: as §3

[14] = qHTS of pediatric cancer cell lines to identify multiple opportunities for drug repurposing: Primary screen for OHS-50 cells (AID 1347103); note: nearly all actives have a fitted effect of over 40% in size
Procedure, shortened: as §4

[15] = qHTS of pediatric cancer cell lines to identify multiple opportunities for drug repurposing: Primary screen for RD cells (AID 1347104); note: nearly all actives have a fitted effect of over 55% in size
Procedure, shortened: as §2

[16] = qHTS of pediatric cancer cell lines to identify multiple opportunities for drug repurposing: Primary screen for MG 63 (6-TG R) cells (AID 1347105); note: nearly all actives have a fitted effect of over 50% in size
Procedure, shortened: as §2

[17] = qHTS of pediatric cancer cell lines to identify multiple opportunities for drug repurposing: Primary screen for control Hh wild type fibroblast cells (AID 1347106); note: nearly all actives have a fitted effect of over 55% in size
Procedure, shortened: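 Viability after 48 h compound treatment at 37C, 500-1,000 cells/well, read as ATP luminescence with CellTiter-Glo. Primary screens used 11-point (MIPE, 0.78 nM-46 µM) or 8-point (NPC, 0.59 nM-46 µM) final concentrations; follow-up screens used 11-point dilutions.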

[18] = qHTS of pediatric cancer cell lines to identify multiple opportunities for drug repurposing: Primary screen for NB-EBc1 cells (AID 1347095)
Procedure, shortened: as §2

Measured: Potency
Potency is the fitted concentration of half-maximal effect.

O=C(c1cncc(Br)c1)N1CCC(N2CCCC2)CC1
not listed: [18]
inactive: all other assays above

CC[C@H]1CN2CCc3cc(OC)c(OC)cc3[C@H]2C[C@@H]1C[C@@H]1NCCc2cc(OC)c(OC)cc21
inactive: [17]
active: [1] 1170 nM | [2] 935 nM | [3] 209 nM | [4] 118 nM | [5] 296 nM | [6] 544 nM | [18] 935 nM | [8] 526 nM | [9] 341 nM | [10] 418 nM | [11] 833 nM | [12] 193 nM | [13] 2090 nM | [14] 485 nM

Cc1c(C)n(Cc2ccc(-c3ccccc3C(=O)O)cc2)c2ccc(C(=O)N[C@@H](C)c3ccc([N+](=O)[O-])cc3)cc12
inactive: [1] | [13] | [17]
active: [2] 29.6 nM | [3] 23500 nM | [4] 148 nM | [5] 18.7 nM | [6] 968 nM | [9] 3040 nM | [10] 187 nM | [12] 769 nM | [14] 2730 nM | [16] 18700 nM

CNc1nccc(-c2cccnc2Oc2cc(C(=O)Nc3cccc(C(F)(F)F)c3)ccc2C)n1
active: [2] 14800 nM | [3] 9350 nM | [4] 2960 nM | [5] 3720 nM | [18] 3320 nM | [8] 16600 nM | [9] 9610 nM | [10] 11800 nM | [11] 16600 nM | [12] 19300 nM | [13] 18700 nM | [14] 15300 nM | [15] 8330 nM | [16] 4690 nM
inactive: [1]

Cc1c(CN2CCN(S(C)(=O)=O)CC2)sc2c(N3CCOCC3)nc(-c3cnc(N)nc3)nc12
active: [1] 294 nM | [2] 118 nM | [3] 46.9 nM | [4] 187 nM | [5] 4.7 nM | [6] 193 nM | [18] 33.2 nM | [8] 332 nM | [9] 1920 nM | [11] 26.4 nM | [13] 105 nM | [14] 9.7 nM | [16] 37.2 nM | [17] 209 nM

C[C@]1(CO)CN(c2cc(C(=O)Nc3ccc4c(c3)-c3c(c(C(N)=O)nn3-c3ccc(F)cc3)CC4)c(Cl)cn2)C[C@@]1(C)CO
active: [1] 18600 nM | [2] 11800 nM | [3] 6620 nM | [4] 9350 nM | [5] 1480 nM | [6] 5440 nM | [18] 5900 nM | [8] 16600 nM | [9] 19200 nM | [10] 5900 nM | [11] 5260 nM | [13] 18700 nM | [14] 10900 nM | [16] 9350 nM

CC(C)[C@H](C(=O)Nc1ccc(C(=O)NO)cc1)c1ccccc1
active: [1] 3300 nM | [2] 1870 nM | [3] 590 nM | [4] 1180 nM | [5] 469 nM | [6] 2170 nM | [18] 526 nM | [8] 1480 nM | [9] 2410 nM | [10] 418 nM | [11] 526 nM | [12] 3060 nM | [13] 743 nM | [14] 1220 nM | [16] 2960 nM

C=CC(=O)Nc1cc2c(Nc3ccc(F)c(Cl)c3)ncnc2cc1C#CC(C)(C)N1CCN(C)CC1
active: [1] 11700 nM | [2] 5900 nM | [3] 2960 nM | [4] 1480 nM | [6] 3850 nM | [18] 2960 nM | [7] 7430 nM | [8] 4180 nM | [9] 3830 nM | [10] 526 nM | [11] 2960 nM | [12] 21700 nM | [13] 4690 nM | [14] 3850 nM | [15] 5900 nM | [16] 5900 nM

COc1cc2c(Oc3ccc(NC(=O)C4(C(=O)Nc5ccc(F)cc5)CC4)cc3F)ccnc2cc1OCCCN1CCOCC1
active: [1] 5870 nM | [2] 18700 nM | [4] 2350 nM | [5] 743 nM | [6] 27300 nM | [18] 4180 nM | [7] 14800 nM | [8] 2640 nM | [9] 2410 nM | [10] 6620 nM | [11] 372 nM | [12] 19300 nM | [13] 4690 nM | [14] 385 nM | [15] 8330 nM | [16] 4690 nM | [17] 26400 nM

CCc1cc2c(cc1N1CCC(N3CCOCC3)CC1)C(C)(C)c1[nH]c3cc(C#N)ccc3c1C2=O
inactive: [1] | [2] | [3] | [6] | [7] | [9] | [12] | [13] | [16] | [17]

CC(C)c1ccccc1Cc1cc(C(=O)Nc2ccc(S(=O)(=O)c3ccccc3C(C)(C)C)cc2)c(O)c(O)c1O
inactive: [1] | [7] | [17]
active: [2] 29600 nM | [3] 2960 nM | [4] 18700 nM | [6] 24300 nM | [18] 2350 nM | [8] 26400 nM | [11] 23500 nM | [12] 21700 nM | [14] 24300 nM
